# Rows were chosen to be rich in hits. Some 19% of all compounds tested hit in one or more screens of this group.
# DT40 TDP1 CPT: DT40-hTDP1 cell growth loss with CPT; chicken DT40 Tdp1-/-;hTDP1 cells + 20 nM CPT, ATP luminescence, 48 h; Potency, µM (top dose mostly 46.2 µM), for inactives: at the top dose activity change, negative = growth inhibition, hits mostly inhibitors; actives 12% (n = 420,000); AID 686979; note: potency is the fitted concentration of half-maximal effect; nearly all actives have a fitted effect of over 55% in size
#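 Chicken DT40 Tdp1-/- cells stably complemented with human TDP1 were seeded at 400 cells/well in medium containing 20 nM camptothecin, exposed to pin-transferred compounds, and grown at 37 °C for at least 48 hr. Viability was read as ATP luminescence.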
# IL1B secr inh: blocks inflammasome-driven IL-1 beta release. activity change, % at 57.5 µM. actives 4.7% (n = 360,000). THP-1 LPS/ATP IL-1B secretion, AlphaLISA, 16 h; hits give low values; in the data active = activity change below about -50%; inconclusive = mostly about -30% to -49%
#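 Secreted IL-1B measured by AlphaLISA bead assay after 16 h compound exposure of THP-1 cells; compounds (final up to 57.5 uM) added 1 h before LPS (250 ng/mL) and ATP (1.25 mM) stimulation; lower signal means less secretion.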
# HT1080NT lethal: kills 2HG-producing HT-1080-NT fibrosarcoma cells. Potency, µM (titrated, usually from 46.1 µM), without a hit: at the top dose activity, negative = less viability, usual class: cytotoxic. actives 1.6% (n = 360,000). HT-1080-NT fibrosarcoma viability, CellTiter-Glo ATP luminescence, 48 h;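 note: NT is the 2HG producing partner of a matched IDH1 knockdown line; potency is the fitted concentration of half-maximal effect; 0% = DMSO-treated cells and -100% = media-only wells without cells; nearly all actives have a fitted effect of over 55% in size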
#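 Toxicity toward the 2HG-producing NT line was scored as %Activity, normalised to DMSO and no-cell wells, from CellTiter-Glo luminescence after 48 hours' treatment.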
# DT40 TDP1 no CPT: qHTS for Inhibitors of human tyrosyl-DNA phosphodiesterase 1 (TDP1): qHTS in cells in absence of CPT. DT40 Tdp1-/- hTDP1 cells, no CPT, ATP luminescence, 48 h. Potency, µM (top dose mostly 46.2 µM), for inactives: top-dose activity change, negative = growth inhibition, hits mostly inhibitors. actives 15% (n = 420,000). AID 686978, 2013; note: potency is the fitted concentration of half-maximal effect; nearly all actives have a fitted effect of over 55% in size
#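 Growth kinetics read by CellTiter-Glo luminescence after ≥48 hr at 37 °C. Cells: DT40 Tdp1-/- stably carrying human TDP1, 400 per well, compound exposure in the absence of CPT (DMSO vehicle).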
# HT1080 IDH1KD tx: kills HT-1080 cells with IDH1 knockdown; HT-1080 IDH1 knockdown viability, ATP luminescence, 48 h; actives 2% (n = 360,000); Potency, µM (doses to about 46.1 µM), for inactives: top-dose activity, negative = toxicity, actives largely listed as cytotoxic;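 note: potency is the fitted concentration of half-maximal effect; 0% = DMSO wells and -100% = cell-free medium wells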
#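 After a 2 h attachment period, IDH1KD HT-1080 cells took pin-transferred compound for 48 h at 37 °C; ATP-based luminescence after 10 min room-temperature reagent incubation reported viability.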
# * = called active by the depositor; ? = inconclusive; / = no result shown. Unless noted, calls come from the whole dose curve; as a rule, active = well fitted curve in the direction sought with a large enough effect; inconclusive = small, poorly fitted or top-dose-only effect, or another doubt; inactive = no such curve, though single readings can be large; an effect the other way counts as inactive or inconclusive. Unless noted, % is set by controls: 0 for no effect and ±100 for the full control effect.
SMILES,DT40 TDP1 CPT,IL1B secr inh,HT1080NT lethal,DT40 TDP1 no CPT,HT1080 IDH1KD tx
Cn1c2c(c(=O)n(C)c1=O)C(C(F)(F)F)(C(F)(F)F)N=C(CCC1CCCCC1)N2,2.6µM*,-58*,?,3.7µM*,?
CCCCCC(=O)N1C[C@H](n2cc(COC(=O)c3ccccc3)nn2)[C@@H](O)C[C@@H]1c1ccccc1,4%,-3,12%,4%,18%
Cc1ccc(S(=O)(=O)N2CCCCC2)cc1NC(=O)COC(=O)c1cccc(O)c1,-27%,29,0%,-12%,3%
COc1ccc(-c2noc(CSc3nnc(Cc4ccccc4)n3-c3ccc(F)cc3)n2)cc1,?,/,/,16µM*,/
CCOC(=O)c1c(NC(=O)CSc2nnc(-c3ccccc3)n2CC)sc(C(C)=O)c1C,?,-16,-1%,?,-10%
CCC(CC)C(=O)NCCc1cc2c(C)ccc(C)c2[nH]c1=O,9%,-9,7%,3%,-1%
O[C@H]1CN(CC2CCCCC2)[C@@H](c2ccc(Cl)cc2)C[C@@H]1n1cc(C2CC2)nn1,?,-15,?,?,?
CC(C)(C)n1ncc2c(=O)n(CC(=O)NCc3ccc(F)cc3)cnc21,6.5µM*,37,?,8.2µM*,13µM*
Cc1ccccc1C(=O)Nc1ccccc1C(=O)NCC(C)C,?,-19,-3%,?,-1%
O=C(CN(Cc1ccco1)C(=O)c1cccc(Cl)c1)Nc1c(Cl)cc(Cl)cc1Cl,26µM*,34,-4%,?,-18%
Cc1ccc(Cc2c(-c3ccc(F)cc3)nc3ccc(Cl)cn23)cc1,?,42,3%,?,-13%
CCN(CC)S(=O)(=O)c1ccc(Cl)c(NC(=O)COC(=O)c2ccc(O)cc2)c1,?,3,0%,?,-17%
CC(C)(Cc1ccc(O)cc1)NC(=O)CC(=O)N/N=C/c1ccc([N+](=O)[O-])cc1,-29%,22,0%,-27%,-1%
CCC(C(=O)NCCc1ccc(Cl)cc1)n1ccc2cc(S(=O)(=O)N3CCCCC3)ccc21 (centres undefined),13µM*,/,/,?,/
Cc1ccccc1OCC(=O)OCC(=O)Nc1cc(S(=O)(=O)N2CCCCC2)ccc1Cl,0%,9,-1%,-16%,-3%
O=c1[nH]c(SCc2ccccc2Cl)nc2c1CCC2,?,10,-1%,29µM*,2%
O=C(c1cn(Cc2ccccc2)nc1-c1ccccc1)N1CCN(c2ccccn2)CC1,5.8µM*,7,?,5.8µM*,16µM*
Cc1ccc(Cc2c(-c3ccc(F)cc3)nc3cc(C)ccn23)cc1,?,-11,-11%,16µM*,-27%
O=C(CSc1nnnn1-c1ccccc1)Nc1ncc2c(n1)CC(c1ccccc1)CC2=O (centres undefined),16µM*,27,4%,?,1%
C=Cc1ccc(Cn2c(C)c(CNCc3ccccc3C)c(C(=O)O)c2C)cc1,-16%,/,/,?,/
C=CCc1ccc(OCCCNCc2ccccc2)c(OC)c1,?,?,-6%,?,-3%
COc1cccc(NC(=O)CN(C)C(=O)c2cc(-c3ccccc3)nc3ccc(C)cc23)c1,13µM*,-5,?,10µM*,-11%
Cc1ccc(NC(=S)Nc2ccc(Cl)c(Cl)c2)c(OC(F)F)c1,21µM*,?,-2%,18µM*,5%
COC(=O)CSC1=C(C#N)C(c2ccc(F)cc2)CC(=O)N1 (centres undefined),-9%,19,-4%,?,-5%
O=c1c(CN2CCN(c3ccccn3)CC2)coc2ccccc12,2%,0,10%,3%,10%
CCn1c(CNc2ccccc2Cl)nnc1SCCN1CCCCC1,18µM*,-8,-1%,16µM*,-6%
C[C@@H](C(=O)NC1CCCC1)N1C(=O)N2CCc3c([nH]c4ccccc34)[C@@]2(C)C1=O,21µM*,24,-4%,?,-5%
O=C(Cn1c(=O)oc2ccccc21)Nc1nc(-c2ccccc2)cs1,1%,-4,?,-4%,-2%
Cc1cccc(C(=O)Nc2ccc(C(=O)N/N=C/c3ccc4c(c3)OCO4)cc2)c1,-26%,9,?,?,-25%
COc1ccc(CNC(=O)CN2C(=O)NC(Cc3ccccc3)(c3ccccc3)C2=O)cc1OC (centres undefined),?,?,3%,?,6%

# Assay outcomes deposited in PubChem BioAssay by National Center for Advancing Translational Sciences (NCATS).
